PubChem BioAssay AID720582 (The Scripps Research Institute Molecular Screening Center, 2013)
Out of some 370,000 compounds screened, about 2,300 (0.62%) were called active.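 The calls were made as follows: active = inhibition above a per-campaign cutoff equal to the mean of compounds falling between control-based bounds plus 3 SD (cut at about 20% in these data); inactive = the rest.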 Many of the other results were omitted from the sample, so actives are more common in it than they were.

target: Disintegrin and metalloproteinase domain-containing protein 10 (Homo sapiens) (UniProt O14672); test: blockers of ADAM10 peptide cleavage – biochemical, QFRET, HTS, primary screen (AID 720582); conditions: recombinant ADAM10, EDANS/DABCYL FRET peptide cleavage, 3 h; at 7 µM; hits give high values;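 also: 0% = DMSO wells while the 100% control is not disclosed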
Sequence (O14672 214-748 limits assumed): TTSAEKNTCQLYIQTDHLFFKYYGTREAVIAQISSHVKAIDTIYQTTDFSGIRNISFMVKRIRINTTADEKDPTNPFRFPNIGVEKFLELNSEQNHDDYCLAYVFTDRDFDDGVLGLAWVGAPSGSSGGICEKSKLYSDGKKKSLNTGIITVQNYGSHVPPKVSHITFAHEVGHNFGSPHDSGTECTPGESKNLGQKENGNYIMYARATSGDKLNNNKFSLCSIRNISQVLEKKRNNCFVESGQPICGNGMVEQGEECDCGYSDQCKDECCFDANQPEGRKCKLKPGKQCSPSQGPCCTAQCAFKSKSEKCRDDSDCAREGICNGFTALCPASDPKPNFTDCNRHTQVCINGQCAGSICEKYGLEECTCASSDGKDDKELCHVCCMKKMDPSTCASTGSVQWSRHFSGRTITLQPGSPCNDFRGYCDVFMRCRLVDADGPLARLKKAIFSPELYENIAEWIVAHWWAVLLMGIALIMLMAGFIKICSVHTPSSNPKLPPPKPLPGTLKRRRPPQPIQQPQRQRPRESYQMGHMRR

Compound	inhibition
O=C(COC(=O)CCc1nc2ccccc2c(=O)[nH]1)Nc1ccc(N2CCOCC2)cc1	0.32% (inactive)
COc1cc(COCC(O)CN2CCN(Cc3ccc4c(c3)OCO4)CC2)cc(OC)c1OC (stereo not drawn)	-2.3% (inactive)
O=C(C[C@H]1C(=O)N(c2ccc(F)c(F)c2)C[C@@H]1Cc1ccccc1)Nc1ccccc1	23.2% (active)
O=C(COC(=O)Cc1c[nH]c2ccccc12)NCCc1ccccc1	7.22% (inactive)
COc1ccc(-n2c(SCC(=O)Nc3ccc4cn[nH]c4c3)nnc2-c2cccnc2)cc1	3.52% (inactive)
COc1ccccc1OCCOc1ccc(/C=C2\C(=N)N3N=C(C)SC3=NC2=O)cc1	-72.1% (inactive)
CCc1ccc2c(c1)NC(=O)C2(C)Cc1ccc(OC(F)(F)F)cc1 (stereo not drawn)	14.9% (inactive)
C=C(C)COc1ccc(-c2n[nH]c(C)c2-c2ccccc2)c(O)c1	23.7% (active)
COc1ccc(C(=O)NNc2cc(C)nc(NNC(=O)c3ccc(OC)cc3)n2)cc1	-1.03% (inactive)
CCOC(=O)[C@@]12CN(C(=O)OC(C)(C)C)CC=C1N(Cc1ccc(OC)cc1)C(=O)[C@H]2CC(=O)NCc1ccc(OC)c(OC)c1	1.76% (inactive)
COc1ccc(Cl)cc1NC(=O)COC(=O)c1ccc(Br)o1	-6.92% (inactive)
CC[C@@]12C(=O)N(c3ccccc3)C(=O)N1[C@H](c1ccc(Br)cc1)[C@@H]1C(=O)N(C(C)(C)C)C(=O)[C@@H]12	15.3% (inactive)
Cc1ccc(CC2(C)C(=O)Nc3ccc(OC(F)(F)F)cc32)cc1 (stereo not drawn)	5.38% (inactive)
O=C(NCC1CC1)c1onc(CSc2ccccc2)c1C(=O)NCC1CC1	4.44% (inactive)
COc1cc(C2CC(=O)N3CN(Cc4ccccc4)CSC3=C2C#N)ccc1OCc1ccccc1 (stereo not drawn)	27.5% (active)
CCN(c1ccc(NC(=O)COC(=O)CCc2nc3ccccc3n2-c2ccccc2)cc1)C(C)C	15.2% (inactive)
O=C(NCc1ccccc1)c1onc(CSc2ccncc2)c1C(=O)NCc1ccccc1	6.67% (inactive)
COC(=O)c1cc(S(=O)(=O)N2CCN(C(=O)C3CCCO3)CC2)cn1C (stereo not drawn)	-4.05% (inactive)
COc1cc(/C=C/C(=O)n2cnc3ccccc32)cc(OC)c1OC	-59.7% (inactive)
C=CS(=O)(=O)N(Cc1nnn(Cc2ccccc2)c1Br)[C@H](C(=O)OC)C(C)C	5.21% (inactive)
Cc1ccc(S(=O)(=O)N2CCN(C(=O)COC(=O)c3c(C)cc(C)cc3C)CC2)c(C)c1	23.9% (active)
O=C(COC(=O)CCCSc1nc2ccccc2[nH]1)Nc1ccc(Oc2ccccc2)cc1	23.7% (active)
CCOc1ccc(Oc2c(Cl)cnn(-c3ccc(C)cc3)c2=O)cc1	0.21% (inactive)
COc1ccc(-n2c(SCC(=O)Nc3ccc(C)c(Cl)c3)nc3ccccc3c2=O)cc1	-4.98% (inactive)
CC(C)CNc1cccc2c1S(=O)(=O)N(Cc1cn(Cc3ccccc3C(F)(F)F)nn1)Cc1ccccc1O2	-26.5% (inactive)
COC(=O)c1cccc(Cn2ccc3ccc(-c4ccc5ccn(C(=O)c6ccccc6C)c5c4)cc32)c1	-41.7% (inactive)

Compound	inhibition
N#Cc1nc(Cc2cccc3ccccc23)oc1NCc1ccc2c(c1)OCO2	22.7% (active)
Cc1ccc(-c2nc(C3CCCN(S(=O)(=O)c4ccc(Br)s4)C3)no2)cc1 (stereo not drawn)	-6.94% (inactive)
COc1ccc([C@H]2CC(=O)C=C(c3ccc(OC(F)(F)F)cc3)C2)cc1OC	21% (active)
CN(CCO)c1cccc2c1S(=O)(=O)N(Cc1cn(Cc3ccc(C(F)(F)F)cc3)nn1)Cc1ccccc1O2	-6.76% (inactive)
COc1ccccc1CC1(C)C(=O)Nc2ccc(OC(F)(F)F)cc21 (stereo not drawn)	22.6% (active)
O=C(/C=C/c1ccc(F)cc1)NC(=S)NNC(=O)c1cccnc1	22.8% (active)
Cc1[nH]nc(-c2ccc(OCc3cnn(-c4ccccc4)c3)cc2O)c1Oc1ccc(Cl)cc1	-10.7% (inactive)
NC(c1csc(NC(=O)Nc2ccccc2Oc2ccccc2)n1)c1ccccc1Cl (stereo not drawn)	-3.13% (inactive)
CCCC(=O)Nc1ccc(C(=O)NCCCn2ccnc2)cc1	-4.06% (inactive)
COc1cc(NC(=O)COC(=O)c2cnc(C)cn2)c(C)cc1[N+](=O)[O-]	2.74% (inactive)
C=CCn1c(N)cc(=O)nc1SCC(=O)Nc1cccc2ccccc12	-27% (inactive)
COc1ccc(NS(=O)(=O)c2ccc(C)c(C(=O)NNC(=O)c3csc(N4CCOCC4)n3)c2)cc1	26% (active)
CC(C)(C)CN1C(=O)C(=O)NC[C@H]1Cc1cccc2ccccc12	-16.5% (inactive)
CC(C)(C)c1ccc(CSc2nnc(-c3cccs3)o2)cc1	-4.29% (inactive)
COc1ccc(C(N)c2csc(NC(=O)Nc3cccc(C(F)(F)F)c3)n2)cc1 (stereo not drawn)	25.5% (active)
CC(C)(C)c1ccc(S(=O)(=O)NCC2CCN(C(=O)C(=O)c3cc4ccccc4o3)CC2)cc1	24.4% (active)
COc1cccc(NC(=O)C2C(c3ccccc3)C2(Cl)Cl)c1 (stereo not drawn)	19.8% (active)
CNC(=O)c1[nH]cnc1C(=O)N[C@@H](CC(C)C)C(=O)OCc1ccccc1	-0.66% (inactive)
Cc1ccc(NC(=S)NNC(=O)CSc2nnc(SCc3ccccc3Cl)s2)cc1	17.8% (inactive)
COc1cccc(C2CC(c3cccs3)=NN2C(=O)CSC2=NCCS2)c1OC (stereo not drawn)	-3.83% (inactive)
O=C1NC(Nc2nc3ccccc3s2)(C(F)(F)F)C(=O)N1C1CCCCC1 (stereo not drawn)	21% (active)
O=C(Nc1ccc(Cl)c(Cl)c1)N1CC=C(c2ccccc2)CC1	-19.8% (inactive)
COc1cccc(C2=CC(=O)C[C@H](c3ccc(OC)c(OC)c3)C2)c1	1.42% (inactive)
COC(=O)C1CN(Cc2ccc(F)cc2)CCS(=O)(=O)N1Cc1ccc(Cl)cc1 (stereo not drawn)	-0.23% (inactive)
Oc1c(Cl)cc(Cl)c(Cl)c1Cc1c(O)c(Cl)cc(Cl)c1Cl	36.2% (active)
O=C(O)COc1ccc(/C=N/O)cc1Br	3.83% (inactive)

Compound	inhibition
COC(=O)C1CN(Cc2cn(Cc3ccc(F)cc3)nn2)CCS(=O)(=O)N1Cc1ccc(Cl)cc1 (stereo not drawn)	2.41% (inactive)
CCOc1ccc(N(CC(=O)Nc2c(C)n(C)n(-c3ccccc3)c2=O)S(=O)(=O)c2ccc(Cl)s2)cc1	7.29% (inactive)
Cc1cccc([C@@H]2[C@@H]3C(=O)N(Cc4ccccc4)C(=O)[C@@H]3[C@]3(Cc4ccc(Cl)cc4)C(=O)N(c4cccc(Cl)c4)C(=O)N23)c1	-4.37% (inactive)
Fc1ccc2nc(COCc3nc4ccc(F)cc4[nH]3)[nH]c2c1	2.8% (inactive)
CCN(C(=O)[C@@H](C1CC1)[C@@H](O)c1ccc2ccccc2c1)c1ccccc1	7.43% (inactive)
CC(NC(=O)COc1ccccc1)C(=O)NC1=NCCS1 (stereo not drawn)	-1.01% (inactive)
Cc1ccc(NC(=O)Nc2cc(C)nn2-c2ccccc2)cc1	-2.62% (inactive)
c1csc(-c2nnc(SCc3nc4ccccc4[nH]3)o2)c1	-40.8% (inactive)
COc1cc(NC(=O)c2cc(-c3ccc(F)cc3OC(C)C)n[nH]2)cc(OC)c1OC	9.02% (inactive)
O=C(Nc1cccc(S(=O)(=O)Nc2ccc(Cl)cc2)c1)c1ccc2c(c1)OCCO2	20.5% (active)
CC1Cc2ccccc2N1C(=O)CSc1nc2ccccc2o1 (stereo not drawn)	3.31% (inactive)
O=C(OCC(O)C(O)COC(=O)c1ccccc1)c1ccccc1 (stereo not drawn)	-1.65% (inactive)
COC(=O)[C@]12C[C@H](CC(=O)NCc3ccccc3)C(=O)N(Cc3ccccc3)C1=C[C@H](COCc1ccccc1)O[C@@H]2C	6.96% (inactive)
Cc1ccc(OCc2nc(C#N)c(N3CCCC3)o2)cc1	-0.05% (inactive)
O=C1CCC2(CCC(c3ccc(Cl)cc3)CC2)N1CCO (stereo not drawn)	-9.03% (inactive)
COc1ccc(CN2C(=O)N3Cc4cc(OC)ccc4C3CS2(=O)=O)cc1 (stereo not drawn)	2.06% (inactive)
Cc1ccc(Cn2cc(CN3[C@@H](CC(C)C)COc4ccc(Cl)cc4S3(=O)=O)nn2)cc1	2.6% (inactive)
Clc1ccc(-n2c(SC/C=C/c3ccccc3)nnc2-c2ccco2)cc1	15.1% (inactive)
COC(=O)C1CN(CCc2ccccc2)CCS(=O)(=O)N1Cc1cccc(Cl)c1 (stereo not drawn)	2.53% (inactive)
C=CC[C@@H](Cc1ccc(F)cc1)C(=O)OC[C@H]1CCCN1C(=O)[C@H](CC=C)CC(=O)N(CCO)Cc1ccccc1	-2.18% (inactive)
O=C(c1cccc(C(F)(F)F)c1)N1CC[C@H]2[C@H](CCCN2Cc2cc(F)cc(F)c2)C1	-2.92% (inactive)
Cc1ccccc1CN1CCCCC(NC(=O)c2cccc(C#N)c2)C1=O (stereo not drawn)	-1.06% (inactive)
Cc1cc(C)n2ncc(C(=O)Nc3ccc4c(c3)OCCO4)c2n1	-3.85% (inactive)
O=C(NCCc1c[nH]c2ccccc12)OCc1cn(-c2c(F)cccc2F)nn1	2.44% (inactive)
COc1ccc(-c2cc(C(=O)N3CCN(Cc4ccc5c(c4)OCO5)CC3)on2)cc1OC	-0.99% (inactive)
C[C@@H]1ON(C)[C@H]2C[C@H]3c4[nH]c5cccc(-c6ccc7c(c6)OCO7)c5c4CCN3C[C@@H]12	-72.8% (inactive)
